Experiment [1] deals with Estrogen receptor beta (Homo sapiens) (UniProt Q92731). Nature of the experiment: qHTS assay to identify small molecule agonists of the estrogen receptor beta (ER-beta) signaling pathway (AID 1259377; active = well fitted activation curve with a large enough effect in the signal ratio in the repeat runs, not every such curve was filed as active; the % refers to the signal ratio). In short, it runs like this:
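Screening used GripTite ER-beta-UAS-bla cells held in 2% charcoal-stripped FBS medium. After overnight (16 hr) compound incubation at 37C, beta-lactamase activity was detected with a FRET substrate by fluorescence.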

Experiment [2] has the same target. Nature of the experiment: qHTS assay to identify small molecule antagonists of the estrogen receptor beta (ER-beta) signaling pathway (AID 1259378; active = well fitted inhibition curve with a large enough effect in the signal ratio in the repeat runs, not every such curve was filed as active; the % refers to the signal ratio; also: potency is read from the fitted curve at half-maximal effect). Put shortly: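 Antagonist mode: compounds added to beta-lactamase reporter HEK293T ER-beta-UAS cells stimulated with E2 (1nM final), 16 hr at 37C. LiveBLAzer B/G FRET substrate, 2 hours room temperature, fluorescence read-out.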

Experiment [3] in a line: qHTS assay to identify small molecule agonists of the androgen receptor (AR) signaling pathway in the presence of an antagonist - cell viability counter screen (AID 1259379). Also: nearly all actives have a fitted effect of over 25% in size. Also: potency is read from the fitted curve at half-maximal effect. Put shortly: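 Counter screen for cell viability run in parallel with the AR agonist-mode luciferase assay. MDA-kb2 cells were co-treated with nilutamide (3.0uM final) and compounds, then incubated 16 hr at 37C, and CellTiter-Fluor fluorescence was measured.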

Experiment [4] can be described thus: qHTS assay to identify small molecule agonists of the estrogen receptor beta (ER-beta) signaling pathway - cell viability counter screen (AID 1259380). Also: nearly all actives have a fitted effect of over 30% in size. Also: potency is read from the fitted curve at half-maximal effect. In short, it runs like this: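 In this qHTS counter screen, HEK293T cells carrying an ER-beta/UAS beta-lactamase reporter, grown in 2% charcoal-stripped FBS, received compound for 16 hr; ATP-based CellTiter-Glo luminescence was then read after 30 min at room temperature.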

A short description of experiment [5]: qHTS assay to identify small molecule antagonists of the estrogen receptor beta (ER-beta) signaling pathway - cell viability counter screen (AID 1259382).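 Also: HEK293T cells carrying ER-beta-UAS-bla reporter stimulated with estradiol; series mostly up to about 92 µM; nearly all actives have a fitted effect of over 55% in size.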 In short, it runs like this:
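HEK293T ER-beta-UAS-bla, 2% charcoal-stripped FBS; compounds + 1nM E2 16 hr 37C; CellTiter-Glo luminescence, 30 min RT.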

Experiment [6] deals with Estrogen receptor (Homo sapiens) (UniProt P03372). Nature of the experiment: qHTS assay to identify small molecule agonists of the estrogen receptor alpha (ER-alpha) signaling pathway in the presence of an antagonist (AID 1259383; calls by dose curve; also: top concentration of the series differs between compounds; nearly all actives have a fitted effect of over 15% in size). Put shortly:
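ER-alpha agonism measured under antagonist challenge: 10.0nM ICI-182,780 (final) plus compound, 15 concentrations, 22hr, VM7Luc4E2 ERE-luciferase cells. Read by luminescence.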

Experiment [7] is described as follows: qHTS assay to identify small molecule agonists or antagonists of the thyroid stimulating hormone receptor (TSHR) signaling pathway - wild type cell line counter screen (AID 1259384; calls by dose curve). In short, it runs like this: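 Counter screen in untransfected Hek293: compounds (15-point titration, triplicate) plus phosphodiesterase inhibitor Ro20-1724 added after 18 h plating; 30 min RT. Intracellular cAMP via competitive d2/cryptate immunoassay, 1 h incubation.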

The nature of experiment [8]: qHTS assay to identify small molecule agonists of the estrogen receptor alpha (ER-alpha) signaling pathway in the presence of an antagonist - cell viability counter screen (AID 1259386).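 Also: series mostly up to about 92 µM; cells exposed to compounds for 22 h at 37 °C before the viability read; nearly all actives have a fitted effect of over 30% in size.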 In short, it runs like this: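 Steps: 5-day stripped-FBS culture; seed and incubate 24hr; add ICI-182,780 (10.0nM final); pin 15-point compound titration; incubate 22hr at 37C; add CellTiter-Fluor at 21hr; read fluorescence.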

Experiment [9] concerns the target Progesterone receptor (Homo sapiens) (UniProt P06401). Nature of the experiment: qHTS assay to identify small molecule agonists of the progesterone receptor (PR) signaling pathway (AID 1346784; calls by dose curve; also: nearly all actives have a fitted effect of over 30% in size). Put shortly:
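Seed PR-UAS-bla HEK 293T cells (2% charcoal-stripped FBS), incubate 6 hr at 37C; add compounds in DMSO, 16 hr at 37C; add LiveBLAzer B/G substrate, 2 hr RT; read fluorescence intensity.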

Experiment [10] is described as follows: qHTS assay to identify small molecule antagonists of the progesterone receptor (PR) signaling pathway - cell viability counter screen (AID 1346798). Also: series mostly up to about 92 µM; nearly all actives have a fitted effect of over 50% in size. Put shortly: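 Measures cytotoxicity in parallel with the PR antagonist reporter read: HEK293T PR-UAS-bla cells get compound and R5020 for 16 hr, and remaining viable cells are quantified by CellTiter-Glo luminescence.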

A short description of experiment [11]: qHTS assay to identify small molecule agonists of the TGF-beta/Smad signaling pathway - cell viability counter screen (AID 1346829). Also: top concentration of the series differs between compounds; nearly all actives have a fitted effect of over 45% in size. In short, it runs like this:
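After overnight seating at 37 C and 5% CO2, reporter cells got compounds for 5 hr and FRET substrate for 2 hr; cell viability then came from CellTiter-Glo luminescence.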

A short description of experiment [12]: qHTS assay to identify small molecule agonists of the TGF-beta/Smad signaling pathway (AID 1346859; active = well fitted activation curve with a large enough effect in the signal ratio in the repeat runs, not every such curve was filed as active; the % refers to the signal ratio; also: series mostly up to about 77 µM). In short, it runs like this:
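Beta-lactamase reporter activity downstream of Smad binding elements was measured in stably transfected HEK 293T cells; compounds were incubated for 5 hr, substrate for 2 hr at room temperature.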

In experiment [13] the target is Thyrotropin-releasing hormone receptor (Homo sapiens) (UniProt P34981). Nature of the experiment: qHTS assay to identify small molecule antagonists of the thyrotropin-releasing hormone receptor (TRHR) signaling pathway (AID 1346877; active = well fitted inhibition curve with a large enough effect in the repeat runs, not every such curve was filed as active; also: series mostly up to about 51 µM). In short, it runs like this:
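Human TRHR in HEK293 cells; inhibition of the intracellular calcium rise triggered by 1 nM TRH was followed by fluorescence over 3 min. Compounds were run at 15 concentrations, three replicates each.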

Experiment [14] shares this target. Nature of the experiment: qHTS assay to identify small molecule agonists of the thyrotropin-releasing hormone receptor (TRHR) signaling pathway (AID 1346891; calls by dose curve;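 also: HEK293 cells expressing TRHR with calcium dye readout; series mostly up to about 58 µM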). Put shortly:
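Overnight-plated (18 h, 37 °C, 5% CO2) TRHR-Hek293 cells; 2 h calcium dye at 37 °C; compound in DMSO; 3-min kinetic fluorescence read.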

The target in experiment [15] is Thyrotropin receptor (Homo sapiens) (UniProt P16473). Nature of the experiment: qHTS assay to identify small molecule antagonists of the thyroid stimulating hormone receptor (TSHR) signaling pathway (AID 1259385; calls by dose curve; also: nearly all actives have a fitted effect of over 20% in size; also: potency is read from the fitted curve at half-maximal effect). Put shortly: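 Antagonist mode: compound-treated TSHR-expressing HEK293 cells were stimulated with 1.5 ng/mL TSH (final) in presence of Ro20-1724 for 30 min at RT. HTRF cAMP detection after 1 h; each compound tested at 15 concentrations, triplicate.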
Thyrotropin receptor (Homo sapiens), sequence (P16473 whole entry, looked up): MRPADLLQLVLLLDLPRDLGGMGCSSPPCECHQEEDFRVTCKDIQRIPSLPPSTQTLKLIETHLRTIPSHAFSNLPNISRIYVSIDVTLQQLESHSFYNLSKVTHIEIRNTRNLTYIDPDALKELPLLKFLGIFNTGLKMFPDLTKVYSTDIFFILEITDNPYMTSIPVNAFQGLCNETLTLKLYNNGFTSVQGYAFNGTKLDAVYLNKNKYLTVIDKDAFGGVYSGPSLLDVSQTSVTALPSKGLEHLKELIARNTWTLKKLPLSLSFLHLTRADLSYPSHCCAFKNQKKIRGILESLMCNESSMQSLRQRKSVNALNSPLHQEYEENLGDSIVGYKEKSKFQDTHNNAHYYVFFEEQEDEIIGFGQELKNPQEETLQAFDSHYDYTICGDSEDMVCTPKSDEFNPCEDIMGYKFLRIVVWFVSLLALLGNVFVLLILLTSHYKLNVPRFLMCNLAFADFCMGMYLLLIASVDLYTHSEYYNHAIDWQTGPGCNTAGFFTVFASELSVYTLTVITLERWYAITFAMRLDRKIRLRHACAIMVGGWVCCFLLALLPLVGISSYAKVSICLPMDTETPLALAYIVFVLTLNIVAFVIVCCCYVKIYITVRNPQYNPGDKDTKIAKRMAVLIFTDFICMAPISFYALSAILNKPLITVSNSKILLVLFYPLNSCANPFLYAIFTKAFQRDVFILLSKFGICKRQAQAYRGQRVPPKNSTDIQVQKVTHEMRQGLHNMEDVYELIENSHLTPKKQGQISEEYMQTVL

The target in experiment [16] is Progesterone receptor (Homo sapiens) (UniProt P06401). Nature of the experiment: qHTS assay to identify small molecule antagonists of the progesterone receptor (PR) signaling pathway (AID 1346795; active = well fitted inhibition curve with a large enough effect in the signal ratio in the repeat runs, not every such curve was filed as active; the % refers to the signal ratio; also: potency is read from the fitted curve at half-maximal effect). Put shortly:
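Screening used a GripTite HEK293T line with PR-responsive UAS-beta-lactamase. Cells were challenged with compound in the presence of 1 nM R5020 final for 16 hr at 37C; B/G FRET substrate, 2 hr room temperature, fluorescence.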

Experiment [17] in a line: qHTS assay to identify small molecule antagonists of the TGF-beta/Smad signaling pathway - cell viability counter screen (AID 1346824). Also: nearly all actives have a fitted effect of over 50% in size. Put shortly: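 Cytotoxicity counter-screen run in the same wells as the beta-lactamase Smad reporter read: CellTiter-Glo luminescence after 30 min at room temperature. HEK 293T SBE-bla cells had 5 hr compound exposure at 37 C with TGF-beta1 (0.25 ng/mL stock).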

In experiment [18] the target is Androgen receptor (Homo sapiens) (UniProt P10275). Nature of the experiment: qHTS assay to identify small molecule agonists of the androgen receptor (AR) signaling pathway in the presence of an antagonist (AID 1259381; calls by dose curve; also: nearly all actives have a fitted effect of over 15% in size; also: potency is read from the fitted curve at half-maximal effect). Put shortly: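 AR antagonist background: nilutamide 3.0uM final. Cell line: MDA-kb2, MMTV-driven luciferase, responsive to both AR and GR. Exposure 16hr, 37C, no CO2; ONE-Glo luminescence.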
Androgen receptor (Homo sapiens), sequence (P10275 whole entry, looked up): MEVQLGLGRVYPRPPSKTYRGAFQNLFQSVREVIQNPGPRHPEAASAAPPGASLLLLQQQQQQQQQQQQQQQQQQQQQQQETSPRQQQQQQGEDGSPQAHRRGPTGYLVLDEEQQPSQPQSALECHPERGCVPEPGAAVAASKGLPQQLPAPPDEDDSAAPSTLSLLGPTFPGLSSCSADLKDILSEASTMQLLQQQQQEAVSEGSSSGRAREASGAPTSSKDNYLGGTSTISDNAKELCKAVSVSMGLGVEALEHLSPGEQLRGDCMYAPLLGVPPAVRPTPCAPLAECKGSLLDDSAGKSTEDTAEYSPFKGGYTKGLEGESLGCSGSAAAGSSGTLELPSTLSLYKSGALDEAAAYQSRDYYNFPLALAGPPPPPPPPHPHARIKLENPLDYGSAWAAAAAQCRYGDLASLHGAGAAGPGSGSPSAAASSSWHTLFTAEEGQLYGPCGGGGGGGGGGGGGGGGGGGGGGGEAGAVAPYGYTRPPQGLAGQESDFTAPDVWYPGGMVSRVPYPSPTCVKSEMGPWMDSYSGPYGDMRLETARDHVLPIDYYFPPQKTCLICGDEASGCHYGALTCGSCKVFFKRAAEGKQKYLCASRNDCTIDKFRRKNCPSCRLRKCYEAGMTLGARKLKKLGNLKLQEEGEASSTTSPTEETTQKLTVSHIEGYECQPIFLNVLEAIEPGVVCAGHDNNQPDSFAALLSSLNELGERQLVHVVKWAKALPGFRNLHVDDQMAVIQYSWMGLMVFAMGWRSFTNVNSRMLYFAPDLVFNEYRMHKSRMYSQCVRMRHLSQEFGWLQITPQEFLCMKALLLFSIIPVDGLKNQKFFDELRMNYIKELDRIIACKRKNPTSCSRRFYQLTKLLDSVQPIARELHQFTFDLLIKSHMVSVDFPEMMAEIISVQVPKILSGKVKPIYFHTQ

A short description of experiment [19]: qHTS assay to identify small molecule agonists of the progesterone receptor (PR) signaling pathway - cell viability counter screen (AID 1346799; calls by dose curve; also: nearly all actives have a fitted effect of over 45% in size). In short, it runs like this: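 Using the same plates as the PR reporter screen, HEK293T PR-UAS-bla cells received compounds for 16 hr at 37C and were then lysed with CellTiter-Glo; luminescence was read 30 min later at room temperature.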

Results filed as inconclusive are left out. Calls of active or inactive are those of the source. Unless noted, calls follow the shape of the dose curve; as a rule, active = well fitted curve in the direction sought with a large enough effect in the repeat runs; inconclusive = weak or mixed curves; inactive = no such curve, though single readings can be large; an effect the other way counts as inactive or inconclusive.

Thyrotropin-releasing hormone receptor (Homo sapiens), sequence (P34981 whole entry, looked up): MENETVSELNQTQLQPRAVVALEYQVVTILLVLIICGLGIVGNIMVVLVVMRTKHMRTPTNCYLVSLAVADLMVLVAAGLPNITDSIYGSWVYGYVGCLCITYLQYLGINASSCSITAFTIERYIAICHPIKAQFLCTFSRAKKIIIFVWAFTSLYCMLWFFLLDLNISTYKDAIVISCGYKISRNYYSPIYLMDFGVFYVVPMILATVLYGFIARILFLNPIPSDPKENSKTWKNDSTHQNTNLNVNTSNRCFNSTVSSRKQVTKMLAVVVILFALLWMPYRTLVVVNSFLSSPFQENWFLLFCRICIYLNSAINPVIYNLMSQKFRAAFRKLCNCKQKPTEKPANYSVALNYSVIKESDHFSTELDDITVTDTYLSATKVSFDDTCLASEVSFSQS
Estrogen receptor beta (Homo sapiens), sequence (Q92731 whole entry, looked up): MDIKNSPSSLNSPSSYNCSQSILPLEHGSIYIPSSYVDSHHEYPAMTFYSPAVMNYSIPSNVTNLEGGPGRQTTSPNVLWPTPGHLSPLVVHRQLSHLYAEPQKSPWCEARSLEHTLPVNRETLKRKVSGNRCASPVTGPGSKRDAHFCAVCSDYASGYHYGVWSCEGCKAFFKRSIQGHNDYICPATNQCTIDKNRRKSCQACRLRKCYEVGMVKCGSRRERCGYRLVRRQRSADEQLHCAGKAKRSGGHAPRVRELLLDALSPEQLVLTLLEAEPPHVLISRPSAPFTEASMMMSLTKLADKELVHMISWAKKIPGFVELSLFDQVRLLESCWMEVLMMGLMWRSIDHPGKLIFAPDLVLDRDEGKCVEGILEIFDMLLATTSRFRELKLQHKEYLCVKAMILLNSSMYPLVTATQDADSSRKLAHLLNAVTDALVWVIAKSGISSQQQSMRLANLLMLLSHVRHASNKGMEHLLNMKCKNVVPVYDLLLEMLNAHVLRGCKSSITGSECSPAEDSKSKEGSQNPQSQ
Estrogen receptor (Homo sapiens), sequence (P03372 whole entry, looked up): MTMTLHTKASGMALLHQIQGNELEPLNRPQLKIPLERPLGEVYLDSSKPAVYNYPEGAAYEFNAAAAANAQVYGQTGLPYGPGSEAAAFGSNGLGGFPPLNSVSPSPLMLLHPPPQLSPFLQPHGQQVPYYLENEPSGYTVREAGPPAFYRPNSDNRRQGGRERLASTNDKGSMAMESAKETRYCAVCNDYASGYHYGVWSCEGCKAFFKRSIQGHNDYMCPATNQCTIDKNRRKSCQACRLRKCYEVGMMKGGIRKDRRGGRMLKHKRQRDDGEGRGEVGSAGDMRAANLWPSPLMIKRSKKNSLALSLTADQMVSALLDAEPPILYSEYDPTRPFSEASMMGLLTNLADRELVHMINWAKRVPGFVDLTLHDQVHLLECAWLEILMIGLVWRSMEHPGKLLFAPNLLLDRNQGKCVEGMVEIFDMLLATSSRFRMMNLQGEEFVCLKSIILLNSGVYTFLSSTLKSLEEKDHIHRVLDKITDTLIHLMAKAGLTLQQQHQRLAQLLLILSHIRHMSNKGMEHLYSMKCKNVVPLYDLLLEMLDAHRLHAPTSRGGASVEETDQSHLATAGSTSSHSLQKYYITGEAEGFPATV
Progesterone receptor (Homo sapiens), sequence (P06401 whole entry, looked up): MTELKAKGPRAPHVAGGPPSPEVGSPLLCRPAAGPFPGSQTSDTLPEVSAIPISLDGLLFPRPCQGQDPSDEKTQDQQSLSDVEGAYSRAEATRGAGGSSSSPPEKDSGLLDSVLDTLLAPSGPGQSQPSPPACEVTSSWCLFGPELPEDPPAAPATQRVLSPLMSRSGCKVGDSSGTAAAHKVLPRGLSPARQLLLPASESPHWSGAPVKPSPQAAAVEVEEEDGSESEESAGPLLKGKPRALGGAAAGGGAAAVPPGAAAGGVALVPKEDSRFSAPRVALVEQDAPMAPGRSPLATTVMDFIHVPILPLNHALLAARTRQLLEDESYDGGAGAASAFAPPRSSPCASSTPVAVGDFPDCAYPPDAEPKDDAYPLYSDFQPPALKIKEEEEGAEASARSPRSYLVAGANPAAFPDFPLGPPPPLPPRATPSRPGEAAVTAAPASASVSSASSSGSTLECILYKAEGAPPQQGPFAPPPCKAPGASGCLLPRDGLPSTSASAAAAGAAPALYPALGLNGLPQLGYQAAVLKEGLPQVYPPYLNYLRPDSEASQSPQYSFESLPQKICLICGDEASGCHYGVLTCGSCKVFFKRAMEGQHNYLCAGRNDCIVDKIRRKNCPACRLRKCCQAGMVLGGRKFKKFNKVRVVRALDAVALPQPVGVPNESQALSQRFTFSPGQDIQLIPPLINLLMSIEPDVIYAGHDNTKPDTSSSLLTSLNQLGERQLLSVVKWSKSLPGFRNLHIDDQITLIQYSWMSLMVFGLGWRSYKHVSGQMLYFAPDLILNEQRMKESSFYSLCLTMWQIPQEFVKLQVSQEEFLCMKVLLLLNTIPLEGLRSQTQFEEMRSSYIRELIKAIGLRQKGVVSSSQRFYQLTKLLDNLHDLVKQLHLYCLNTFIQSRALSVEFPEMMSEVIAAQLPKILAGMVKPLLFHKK

On to `CC(=O)CC(=O)c1ccccc1`, for which the Potency entry in experiment [1], in experiment [2], in experiment [3], in experiment [4], in [5] and in experiment [6] was “inactive” in each case. The Potency entry in [7], in experiment [8], in experiment [10], in [11] and in [14] was “inactive” in each case. Besides, the compound was classed as inactive in experiment [9], in experiment [12] and in experiment [13].
As to `Oc1ccc(Cc2ccccc2)cc1`, the Potency entry in experiment [5], in experiment [7], in experiment [15], in [8], in experiment [17] and in experiment [11] was “inactive” each time. Also, the Potency result in experiment [14] was “inactive”. For the same compound, in experiment [16], the Potency is 22.5 µM (active). The compound was called inactive in experiment [12] and in [13].
As to `CC[C@]12CCCN3CCc4c(n(c5ccccc45)C(=O)C1)[C@@H]32`, the Potency result in [1], in experiment [2], in experiment [7], in experiment [15], in [8] and in experiment [10] was “inactive” each time. The Potency entry in experiment [19], in experiment [17] and in [11] was “inactive” throughout. Besides, the Potency in experiment [18] is 29.8 µM (active); in experiment [16] it was 13.3 µM (active). In addition, the call in [9] and in experiment [12] was inactive.
Turning to `c1ccc(OCc2ccc(CCCN3CCOCC3)cc2)cc1`, the Potency result in experiment [1], in [2], in experiment [18], in experiment [5], in experiment [6] and in experiment [7] was “inactive” each time. The Potency result in [15], in [17], in experiment [11] and in experiment [14] was “inactive” in each case. The Potency in experiment [3] is 29.8 µM (active). Further, the compound was called inactive in experiment [9], in [12] and in experiment [13].
As to `O=C(Nc1ccccc1)OCC(CN1CCCCC1)OC(=O)Nc1ccccc1` (centres undefined), the Potency entry in experiment [1], in experiment [3], in experiment [6], in [7], in experiment [8] and in experiment [10] was “inactive” throughout. Besides, the Potency result in [19], in experiment [17], in experiment [11] and in experiment [14] was “inactive” each time. The Potency in experiment [2] was 26.6 µM (active); in [4], 26.6 µM (active); in [15], 18.8 µM (active); in experiment [16], 23.7 µM (active). For the same compound, the call in experiment [9], in experiment [12] and in experiment [13] was inactive.
Turning to `CC(=O)[C@@]1(O)CC[C@H]2[C@@H]3C[C@H](C)C4=CC(=O)CC[C@]4(C)[C@H]3CC[C@@]21C`, the Potency entry in [1], in experiment [2], in experiment [3], in [4], in [6] and in [7] was “inactive” each time. For the same compound, the Potency entry in [15], in [8], in experiment [10], in experiment [17] and in [11] was “inactive” throughout. Also, the call in experiment [12] was inactive.
Take `CC/C(=C\C(=N/O)C(N)=O)C(C)[N+](=O)[O-]` (centres undefined): the Potency result in experiment [1], in experiment [2], in experiment [3], in [4], in [5] and in [6] was “inactive” in each case. In addition, the Potency result in experiment [7], in experiment [15], in experiment [8], in [16], in [10] and in experiment [19] was “inactive” in each case. Besides, the Potency result in experiment [17], in experiment [11] and in experiment [14] was “inactive” each time. Further, the outcome in experiment [9], in experiment [12] and in [13] was inactive.
Consider `CN(C)CCCNCCCN`, for which the Potency result in [1], in [2], in experiment [3], in experiment [6], in [7] and in experiment [15] was “inactive” throughout. For the same compound, the Potency result in experiment [8], in experiment [10], in [19], in experiment [17], in experiment [11] and in experiment [14] was “inactive” throughout. Also, the call in experiment [12] and in experiment [13] was inactive.
For `O=C(Cl)c1ccc([N+](=O)[O-])cc1`, the Potency entry in experiment [1], in [2], in experiment [3], in [4], in [18] and in experiment [6] was “inactive” throughout. In addition, the Potency entry in [7], in experiment [15], in experiment [8], in experiment [19], in experiment [17] and in [11] was “inactive” in each case. Moreover, the Potency result in [14] was “inactive”. Further, the compound was classed as inactive in [12] and in [13].
Regarding `CN(C(=O)CCCOc1ccc2[nH]c(=O)ccc2c1)C1CCCCC1`, the Potency entry in experiment [1], in experiment [3], in [4], in [5], in experiment [7] and in experiment [15] was “inactive” throughout. In addition, the Potency result in experiment [8], in experiment [17], in experiment [11] and in experiment [14] was “inactive” throughout. Moreover, the outcome in [9] and in experiment [13] was inactive.
Turning to `CN1CCN(C2=Nc3cc(Cl)ccc3Nc3ccccc32)CC1`, the Potency result in experiment [1], in experiment [6], in experiment [7], in experiment [15], in experiment [8] and in experiment [10] was “inactive” in each case. For the same compound, the Potency result in experiment [19], in [17], in experiment [11] and in [14] was “inactive” in each case. Further, the Potency in experiment [4] was 29.8 µM (active); in [16] it was 23.7 µM (active). In addition, the call in [9], in [12] and in [13] was inactive.
